# Rows were chosen to be rich in hits. Some 21% of all compounds tested hit in one or more screens of this group.
# DT40 TDP1 no CPT: qHTS for Inhibitors of human tyrosyl-DNA phosphodiesterase 1 (TDP1): qHTS in cells in absence of CPT; AID 686978, 2013; Potency, µM (highest dose often 46.2 µM), for the others: top-dose activity change, negative = growth inhibition, actives largely listed as inhibitors; hit rate 15% among 420,000; DT40 Tdp1-/- hTDP1 cells, no CPT, ATP luminescence, 48 h; note: potency is the fitted concentration of half-maximal effect; nearly all actives have a fitted effect of over 55% in size
#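 Luminescent ATP content (CellTiter-Glo) served as the growth readout. Knockout chicken DT40 cells expressing human TDP1 were exposed to compounds without camptothecin for a minimum 48 hr at 37 °C.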
# TDP1 cell CPT: DT40-hTDP1 cell growth loss with CPT. chicken DT40 Tdp1-/-;hTDP1 cells + 20 nM CPT, ATP luminescence, 48 h. Potency, µM (top dose mostly 46.2 µM), for the others: top-dose activity change, negative = growth inhibition, hits mostly inhibitors. hit rate 12% among 420,000. AID 686979; note: potency is the fitted concentration of half-maximal effect; nearly all actives have a fitted effect of over 55% in size
#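 Cell growth measured by CellTiter-Glo luminescence after a minimum 48 h, 37 C compound exposure with 20 nM CPT in Tdp1-knockout DT40 cells stably expressing hTDP1, seeded 400/well; qHTS titration format.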
# VP16 counter: counter-screen for ROR gamma inhibitors: Gal4-VP16 reporter; Drosophila S2 Gal4-VP16 UAS-luciferase, luminescence, 20 h; Potency, µM (doses to about 53.6 µM), for the others: top-dose activity, negative = inhibition, hits mostly inhibitors; hit rate 3.5% among 310,000;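 note: Gal4-VP16 expression switched on by copper sulfate through the metallothionein promoter; potency is the fitted concentration of half-maximal effect; nearly all actives have a fitted effect of over 50% in size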
# ELG1 DNA repair: ELG1-dependent DNA repair inhibition; HEK293T ELG1-luciferase reporter, luminescence, 16 h; DNA damage induced by 5-fluorouridine; Potency, µM (series often up to 46.1 µM), for inactives: at the highest dose activity change, negative = inhibition, usual class: inhibitors; hit rate 2.3% among 330,000; note: potency is the fitted concentration of half-maximal effect; nearly all actives have a fitted effect of over 55% in size
#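 HEK293T cells expressing luciferase-tagged ELG1 (2,000/well) received 5-Fluorouridine plus compound or DMSO for 16 hr at 37 °C. Luciferase was read by ONE-Glo luminescence after 30 min at room temperature.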
# IL-1B inflam inh: blocks inflammasome-driven IL-1 beta release | hit rate 4.7% among 360,000 | activity change, % at 57.5 µM | THP-1 LPS/ATP IL-1B secretion, AlphaLISA, 16 h; active compounds read low | AID 743279; in the data active = activity change below about -50%; inconclusive = mostly about -30% to -49%
#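 Secreted IL-1B measured by AlphaLISA bead assay after 16 h compound exposure of THP-1 cells; compounds (final up to 57.5 uM) added 1 h before LPS (250 ng/mL) and ATP (1.25 mM) stimulation; lower signal means less secretion.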
# RORgamma inh: ROR gamma (mouse) transcription inhibition; Drosophila S2 Gal4-RORgamma UAS-luciferase reporter, 20 h; AID 2551; P51450; Potency, µM (doses to about 53.6 µM), inactives show at the top dose activity change, negative = inhibition, hits mostly inhibitors; hit rate 5.4% among 310,000; note: potency is the fitted concentration of half-maximal effect; nearly all actives have a fitted effect of over 60% in size
# Target sequence (P51450 whole entry, looked up, the tested form may be a part): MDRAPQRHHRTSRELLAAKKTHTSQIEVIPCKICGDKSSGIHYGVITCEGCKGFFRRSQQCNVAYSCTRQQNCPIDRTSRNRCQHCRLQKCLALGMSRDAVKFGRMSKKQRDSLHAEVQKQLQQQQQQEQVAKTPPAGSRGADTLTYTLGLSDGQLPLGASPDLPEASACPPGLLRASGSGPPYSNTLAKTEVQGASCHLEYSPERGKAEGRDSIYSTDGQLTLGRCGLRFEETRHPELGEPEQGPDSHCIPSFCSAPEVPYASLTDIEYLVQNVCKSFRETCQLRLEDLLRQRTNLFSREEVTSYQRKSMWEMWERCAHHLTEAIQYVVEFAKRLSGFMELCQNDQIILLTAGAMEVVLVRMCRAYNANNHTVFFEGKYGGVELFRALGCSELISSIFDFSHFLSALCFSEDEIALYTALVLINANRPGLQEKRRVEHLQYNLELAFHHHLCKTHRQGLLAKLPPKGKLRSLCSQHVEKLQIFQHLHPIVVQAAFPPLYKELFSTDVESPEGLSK
#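 Drosophila S2 cells stably expressing Gal4-DBD/mouse RORγ fusion under metallothionein promoter plus UAS-luciferase; compound 1 h, then 700 uM CuSO4 induction for 20 h at ambient temperature; inhibition read as reduced luminescence.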
# * = called active by the depositor; ? = inconclusive; / = not tested or not shown; [ ] = dose if it differs, or a comment. Unless noted, calls come from the whole dose curve; as a rule, active = well fitted curve in the direction sought with a large enough effect; inconclusive = small, poorly fitted or top-dose-only effect, or another doubt; inactive = no such curve, though single readings can be large; an effect the other way counts as inactive or inconclusive. % is set by controls: 0 for no effect and ±100 for the full control effect.
SMILES,DT40 TDP1 no CPT,TDP1 cell CPT,VP16 counter,ELG1 DNA repair,IL-1B inflam inh,RORgamma inh
COc1ccccc1NS(=O)(=O)c1ccc(Cl)c(NC(=S)NC(=O)C2CCCC2)c1,29µM*,23µM*,?,?,-6,?
Cc1ccc(S(=O)(=O)n2nccc2-c2c(-c3ccc(Cl)cc3)noc2C)cc1,16µM*,?,-10%,?,-14,?
COc1ccc(NC(=O)NC(C)c2c(-n3cccc3)sc3c2CCN(C)C3)c(OC)c1 (stereo unspecified),23µM*,?,/,/,/,/
Cc1ccc(CC(C)(O)CC(C)(O)Cc2ccc(C)cc2)cc1 (stereo unspecified),18µM*,21µM*,/,/,-3,/
CC1CCc2nc(NC(=O)Cc3ccc(Cl)cc3)sc2C1 (stereo unspecified),18µM*,?,/,/,/,/
COc1cc(C(C)=O)ccc1OCC(=O)N1CCCC1c1ccc2c(c1)OCCCO2 (stereo unspecified),1%,-6%,/,/,2,/
Nc1cccc(-n2nncc2-c2ccc(Cl)cc2)c1,/,/,-13%,-18%,/,-1%
COc1ccc(N(CC(=O)NCCC2=CCCCC2)S(=O)(=O)c2ccc(C)cc2)cc1OC,?,-27%,19%[10 µM],15µM*,14,-11%
COc1ccc(S(=O)(=O)N(CC(=O)NCCSc2ccccc2)c2ccc(Cl)cc2)cc1,12µM*,16µM*,/,/,/,/
Cc1cccc(/C(N)=N/OC(=O)CCc2ccccc2)c1,-1%,-2%,2%,?,-23,-30%
Cc1ccc(-c2nnn(CC(=O)N(CCN3CCOCC3)C(C(=O)NC(C)(C)C)c3ccco3)n2)cc1 (stereo unspecified),-9%,15%,1%,-10%,-6,-1%
CC(=O)N1CCCc2cc(S(=O)(=O)N3CCC(C(=O)Nc4ccc(C)cc4Cl)CC3)ccc21,16µM*,15µM*,/,/,/,/
N#CCSc1nc2ccccc2c(=O)n1C1CCCCC1,?,-12%,-7%[10 µM],3%,10,-12%
CCC(CC)c1nnc(NC(=O)[C@@H](NC(=O)c2cccc(C)c2)C(C)C)s1,-6%,29%,16µM*,-3%,15,20µM*
COc1ccc(C2CC(=O)Oc3cc(C)c(Cl)cc32)cc1 (stereo unspecified),-14%,-13%,2%,15%,0,20%
Cc1ccc(-c2nnc(-c3ccc(NC(=O)Cc4cccs4)cc3)o2)cc1,18µM*,15µM*,-14%,9%,18,13%
CC(C)(C)c1ccc(/C=N/NC(=S)NC2CCCCC2)cc1,12µM*,15µM*,3.2µM*,-11%,-30,1.1µM*
O=C(c1ccc2c(c1)OCO2)C1CCCN(C2CCN(CCc3ccccc3)CC2)C1 (stereo unspecified),21µM*,18µM*,-3%,-24%,-76*,5%
CC(=O)C(C(c1ccccc1)c1c[nH]c2ccccc12)[N+](=O)[O-] (stereo unspecified),5.8µM*,6.5µM*,3%,?,28,7%
Cc1nc(-c2cccc(S(=O)(=O)N3CCCC(C)C3)c2)cs1 (stereo unspecified),?,15µM*,-4%,9%,-16,-19%
Cc1cc([N+](=O)[O-])nn1CC(=O)c1ccccc1,0%,-5%,-6%,14%,-4,?
CCOC(=O)N1CCN(Cc2ccc3c(c2)CN(C(=O)c2sc(C)nc2C)CCO3)CC1,16µM*,-8%[9.04 µM],/,/,/,/
CCOc1ccc(NC(=O)CCc2c(C)nc3cc(-c4ccc(Cl)cc4)nn3c2C)cc1,16µM*,15µM*,/,/,/,/
COc1ccc(Nc2nc(-c3sc(NC(C)=O)nc3C)cs2)cc1,/,/,-8%,?,/,-1%
S=c1[nH]c(-c2ccccc2)cn1/N=C/c1ccncc1,-22%,-1%,-14%,-13%,-9,6.3µM*
SMILES,DT40 TDP1 no CPT,TDP1 cell CPT,VP16 counter,ELG1 DNA repair,IL-1B inflam inh,RORgamma inh
COc1cc(NC(=O)C(CC(C)C)NS(=O)(=O)c2ccc3c(c2)CCN3C(C)=O)cc(OC)c1 (stereo unspecified),3%,-25%,/,/,/,/
Cc1csc(NC(=O)c2ccc(Cl)cc2[N+](=O)[O-])n1,?,-13%,-2%,?,0,?
COc1cccc(C(=O)N(Cc2ccc3c(c2)OCO3)Cc2nc3ccccc3c(=O)[nH]2)c1,-26%,?,?,?,-11,-5%[10 µM]
COc1cc(C2C=C(C34CC5CC(CC(C5)C3)C4)NC(=S)N2)cc(OC)c1OC (stereo unspecified),5.8µM*,?,0.79µM*,23µM*,0,1µM*
COc1cc(C(Nc2ccccn2)c2ccc3ccc(C)nc3c2O)cc(OC)c1O (stereo unspecified),3.3µM*,3.7µM*,13µM*,?,-116*,7.1µM*
CC(C)C[C@H](NC(=O)c1[nH]cnc1C(=O)Nc1ccccc1F)C(=O)OC(C)(C)C,23µM*,-89%,/,/,-2,/
COc1ccccc1C(=O)NCCN1CCC(n2c(=O)[nH]c3ccccc32)CC1,?,?,/,/,-6,/
CCN1C(=O)c2cccc3c(S(=O)(=O)N(C)C)ccc1c23,?,?,/,/,51,/
CCN1C(C)=C(C(=O)OC)C(c2ccccc2)N2C(=O)[C@](O)(C(=O)OC)C(c3ccccc3)C(C(=O)c3ccccc3)=C12 (stereo partly specified),/,/,0%[10 µM],/,/,12%[10 µM]
CC(CNC(=O)CCS(=O)(=O)c1cc2c(cc1Cl)NC(=O)CO2)c1ccccc1 (stereo unspecified),-9%,13%,?,-5%,-8,-29%
CCOC(=O)COc1ccc(CC)cc1C(=O)c1ccn2nc(-c3ccccc3)cc2n1,23µM*,15µM*,/,/,/,/
FC(F)Oc1ccc(-c2csc(Cc3nnc4n3CCCCC4)n2)cc1,?,?,-9%,-28%,-27,40%
CC12CN3CCN(CC(C3)/C1=N\NC(=O)Nc1cccc(Cl)c1)C2,-3%,-2%,13%,?,-15,-2%
Cc1noc(C)c1C(=O)N1CCC2(CCN(C(=O)Nc3ccccc3)CC2)CC1,-3%,-5%,-9%,/,/,1%
CCOc1ccc(NC(=O)CSc2oc(-c3ccco3)nc2S(=O)(=O)c2ccc(Cl)cc2)cc1,?,21µM*,/,/,/,/
COC(=O)C1CCCN1S(=O)(=O)c1ccc2ccccc2c1 (stereo unspecified),21µM*,?,4%,5%,12,-7%
COC(=O)C1CCN(C2=C(NS(=O)(=O)c3ccc(Cl)cc3)C(=O)c3ccccc3C2=O)CC1,-17%,?,-5%,0%,0,22%

# Compound activity as filed in PubChem.
